Screening data as filed in PubChem BioAssay.
aSyn UTR act – Activators working through SNCA 5'UTR binding (MLPCN). AID 1814. alpha-synuclein 5'UTR reporter, activators screen. actives 7.1% (n = 300,000). activity score, % (tested at 7.5 µM), hits read low; in the data active = activity score below about -60%
The depositor's hits bear a star. Only a sample is shown.

SMILES	aSyn UTR act
O=C(O)c1ccc(Cn2nnc3sc4c(c3c2=O)CCCC4)cc1	-151.3*
COc1ccccc1OCc1nc2ccccc2[nH]1	-69.6*
CCOC(=O)c1sc(=NC(=O)c2ccc(F)cc2)n(C)c1C	-103.9*
O=c1[nH]c2ccccc2cc1-c1nnn(-c2ccc(F)cc2)n1	-102.8*
CSc1nnc2c(n1)c(C)nn2-c1cccc(C)c1	-172.1*
Cc1nc(Nc2cnc(/C=C/c3cc(C(=O)Nc4cccc(C(F)(F)F)c4)ccc3C)cn2)cc(N2CCNCC2)n1	81.2
CCOc1ccc(Nc2nc(-c3cccnc3)cs2)cc1	-223.2*
O=C(CSc1ccccc1)NCCc1ccccc1	-61.6*
COc1cc(/C=N/Nc2ccccc2[N+](=O)[O-])ccc1OC(=O)c1ccccc1F	-99.9*
CC(C)CC(=O)Nc1ccc2nn(-c3ccccc3)nc2c1	-178.3*
Cc1c(C(=O)N2C[C@@H](C)O[C@@H](C)C2)oc2c(F)cccc12	-73.4*
COc1ccc(CN(C)CC(=O)Nc2ccccc2-c2ccccc2)c(OC)c1	46.2
CCOc1ccc(N/C=C/C(=O)c2ccc(C)cc2)c([N+](=O)[O-])c1	-197.7*
Oc1c(CN2CCOCC2)cc(COCc2ccccc2)c2cccnc12	114.2
Cc1nn(-c2ccccc2)c(Cl)c1/C=N\NC(=O)c1cnccn1	-105.8*
CC(=O)c1ccc(NC(=O)c2cc3ccccc3o2)cc1	-128.3*
c1ccc(OCCSc2nc3ccccc3[nH]2)cc1	-127.6*
CN=c1scc(-c2cccs2)n1/N=C/c1ccccc1O	103.3
COc1ccccc1C(=O)NNC(=S)NC(=O)c1sc2ccccc2c1Cl	-137.9*
C=C(CC)C(=O)c1ccc(OCC(=O)O)c(Cl)c1Cl	-67.1*
CCOC(=O)c1ccc(COC(=O)c2ccc(-c3nnc(-c4ccccc4)o3)cc2)o1	-90.6*
O=C(Nc1ccccc1Cl)C(=O)c1cn(CC(=O)N2CCOCC2)c2ccccc12	-125.1*
Cc1ccc(COc2ccc3c(c2)OCO3)cc1	-114.0*
O=c1cc2[nH]c3ccccc3c(=O)n2nc1-c1ccccc1	-125.2*
COc1ccc2occ(C(=O)c3ccccc3)c2c1	-133.4*
SMILES	aSyn UTR act
Cc1ccc(NC(=O)c2cc(C)no2)cc1	-74.9*
O=C(Nc1ccccc1)OCC1CCCO1 (stereo not drawn)	-83.9*
Cc1ccc2c(CC(=O)Nc3ccc(N4CCN(C)CC4)cc3C)coc2c1	-67.6*
CC1CCC/C(=C(\C#N)c2nc(-c3cc4ccccc4oc3=O)cs2)C1 (stereo not drawn)	-122.1*
COc1ccc(NC(C)=O)cc1S(=O)(=O)Nc1ccccc1C(=O)NCCc1ccccc1	-127.6*
c1ccc(-c2ccc(CN3CCSCC3)cc2)cc1	-87.9*
O=C(Nc1ccccc1)Nc1cccn(Cc2c(F)cccc2Cl)c1=O	-103.1*
COC(=O)CNc1c(-c2ccccn2)nc2ccc(Br)cn12	-83.4*
Cc1ccc(-n2nc3c(=O)n(CCCC(=O)NCc4ccc(Cl)cc4)nc(C)c3c2C)cc1	62.2
O=C(Nc1ccc2c(c1)CCC2)C1CCCN(c2ncccn2)C1 (stereo not drawn)	-156.8*
COC(=O)c1cccc(NC(=O)/C=C/c2ccc3c(c2)OCO3)c1	102.3
CC(=O)Nc1nnc(SCc2ccccc2F)s1	-75.9*
CCOC(=O)C(CC)/C(C)=N\NC(=O)c1ccccc1O (stereo not drawn)	93.5
CSc1ccc(/C=N/Nc2ccc(Cl)c(C(=O)O)c2)cc1	-134.0*
Cc1cc(/C=N/Nc2nc(N)ncc2[N+](=O)[O-])c(C)n1-c1ccccc1F	72.7
Cc1cc(NC(=O)c2ccc(Cl)cc2)no1	-106.8*
COc1ccc(NC(=O)Nc2ccccc2F)c(C)c1	-97.8*
COC(=O)c1cc(-c2ccccc2)sc1N	-77.4*
CS(=O)(=O)c1cccc(C(=O)Nc2ccc3c(c2)OCCCO3)c1	-100.6*
O=C(N/N=C/c1cccs1)c1cc(-c2ccncc2)nc2ccccc12	61.9
c1ccc(CCNc2nc(-c3ccncc3)cs2)cc1	-114.3*
O=c1c2c3c(sc2ncn1/N=C/c1ccc([N+](=O)[O-])o1)CCCC3	-89.4*
Oc1ccc(Cl)cc1CNc1ccc(Br)cn1	-141.8*
Clc1nc(-c2cccnc2)nc2scc(-c3ccccc3)c12	-134.3*
COc1ccc2[nH]c3c(C)c4ccncc4c(C)c3c2c1	109.3
SMILES	aSyn UTR act
O=C1NC(=Nc2ccccc2)S/C1=C\c1cccs1	-92.2*
Cc1ccccc1OC(C)C(=O)Nc1ccc2c(c1)OCCO2 (stereo not drawn)	-71.4*
CCCc1ccc(OCC(=O)Nc2cc(S(=O)(=O)CC)ccc2O)cc1	-170.6*
Cc1nc(-c2ccccc2)nn1-c1ccc([N+](=O)[O-])cc1	-87.2*
O=C(NCc1ccccc1F)c1ccc2c(c1)OCCO2	-79.9*
CCn1cnc2cc(NCc3nc4ccccc4n3C)ccc21	-107.7*
O=C(Nc1sc2c(c1C(=O)O)CCCC2)c1ccc(F)cc1	-93.6*
COc1ccc(C(=O)Cc2nnc(C)s2)cc1	-98.6*
COc1cc(NC(=O)CCc2ccccc2)nc(OC)n1	-71.0*
Cc1cc(-c2ccc(Br)cc2)n[nH]1	-119.6*
COc1cccc(OCc2nc3ccccc3[nH]2)c1	-136.9*
COc1ccc(NC(=O)c2ccc3ccccc3c2OC)cc1	-214.8*
CCn1c(SCC(=O)c2ccc(Cl)cc2)nnc1C(C)C	-76.2*
CCCN(CCC)CCNC(=O)c1cc2c(=O)n(CC)c3ccccc3c2s1	-173.7*
CCOC(=O)N1CCC(NC(=O)c2oc3c(F)cccc3c2C)CC1	-62.4*
CCCc1cc(C(=O)Nc2ccc(CC)cc2)no1	-169.2*
Cc1[nH]c2ccccc2c1CN1CCc2ccccc2C1	-61.8*
Cc1nc(C)c(C(=O)Nc2nc3c(C)cccc3s2)o1	-73.5*
O=[N+]([O-])c1ccccc1/C=N/N1CCN(Cc2ccccc2)CC1	-100.9*
COc1ccc(C(=O)/C=C/Sc2nc3ccccc3o2)cc1	-169.0*
COc1cccc(NC(=S)NN=C2CCCCCC2)c1	-146.5*
O=C(O)c1cccc(-n2cc(-c3cccc(C(F)(F)F)c3)cn2)c1	-127.6*
COc1ccc(-c2csc(C)n2)cc1	-100.2*
Cc1cccc(C(=O)Nc2ccc(C(=O)/C=C/c3cccnc3)cc2)c1	-98.3*
Cc1cc(SCC(=O)c2ccccc2)nc(=O)[nH]1	-106.7*
SMILES	aSyn UTR act
Cc1cc(NCc2ccccn2)nc2ccccc12	-86.8*
Fc1ccc(/C=N/Nc2nccnc2Cl)cc1	-120.5*
Cc1ccc(O)c(-n2nc3ccccc3n2)c1	-134.3*
O=C(NC(=S)NNC(=O)c1cnccn1)c1ccc(F)cc1	70.3
COC(=O)Cn1ncc2c(C)n(Cc3ccccc3)c(C)c2c1=O	-122.7*
CCOCc1nnc(NC(=O)c2ccc(OC)cc2)s1	-72.7*
O=c1c(-c2cc3ccccc3o2)[n+]([O-])c2ccccc2n1OCc1ccccn1	-174.1*
O=C(Nc1ccc(N2CCCCC2)cc1)C(Cl)c1ccccc1 (stereo not drawn)	-235.9*
Brc1ccc(NC2=Nc3ccccc3CC2)cc1	-172.0*
O=C(Nc1ccc(C(=O)N2CCCC2)cc1)c1ccc2c(c1)OCO2	-68.6*
Cc1c(C)n(CCc2ccccc2)c2ncnc(NCCO)c12	-145.8*
Cc1nn(Cc2cccc(F)c2)c(C)c1NC(=O)c1ccc(COc2ccccc2Cl)cc1	68.8
CC(O)CNc1nc2sc3c(c2c(=O)n1CCc1ccccc1)CCCCC3 (stereo not drawn)	-71.6*
